The target of assay [1] is Arylsulfatase A (Homo sapiens) (UniProt P15289). The assay can be described thus: qHTS screen for enhancers of Arylsulfatase A (ASA1): LOPAC Validation Assay (AID 720538). An outline of the steps:
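Cell-based enhancement test: residual ASA activity in SV40-transformed I179S patient fibroblasts is measured by pNCS turnover (0.5mM final, 14h, room temperature) following 48h compound incubation; higher fluorescence indicates activation.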
(In general: Quantitative high-throughput screening tests each substance at several concentrations.)

A short description of assay [2]: qHTS for compounds that reverse cellular toxicity of Amyloid beta (A-beta) peptide in yeast: LOPAC Validation Assay (AID 720559).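 Also: plate controls were DMSO for no effect and equimolar ferric chloride plus clioquinol rescue for full effect.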 The essentials: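 Here, A-beta-toxic yeast grow with test compounds at 30 C for 48 hr before optical density at 600 nm is recorded; data are normalized against DMSO and the FeCl3-clioquinol control.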
Assay [3] can be described thus: qHTS for Activators of Parkin Expression: LOPAC Validation Assay (NLuc Reporter) (AID 720572;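 also: 0% = DMSO and 100% = positive control compound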). An outline of the steps:
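Cells harboring the Parkin-promoter coincidence reporter were treated for 24 h at seven concentrations. NLuc output was measured sequentially after the FLuc channel and scaled between DMSO and positive control values.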

A short description of assay [4]: qHTS for Activators of Parkin Expression: LOPAC Validation Assay (FLuc Reporter) (AID 720573;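 also: 0% = DMSO and 100% = positive control compounds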). An outline of the steps:
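Readout is FLuc luminescence from neuronal reporter cells (Parkin promoter, FLuc plus NLuc) after 24 h compound exposure in dose response. Values normalized to neutral DMSO and positive-control compounds.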

The nature of assay [5]: qHTS Assay for Identifying Gametocytocidal Compounds (AID 743244).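 Also: % is scaled to controls: 0 for no effect and ±100 for the full control effect; actives lower the fluorescent signal which means gametocytes are killed.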 To be noted: P. falciparum 3D7 stage III-V gametocytes, alamarBlue, 72 h; max response: stronger effect = lower value. An outline of the steps: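 Stage III-V P. falciparum 3D7 gametocytes, 20,000 per well, were exposed to compounds for 72 h at 37C, 5% CO2. AlamarBlue was then added for 24 h and viability was read as fluorescence at Ex 525/Em 598 nm.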

Assay [6] is described as follows: qHTS assay for small molecule agonists of the antioxidant response element (ARE) signaling pathway measured by Nrf2-dependant transcriptional activity (AID 720636; active = well fitted curve in the direction sought with a large enough effect in the repeat runs; an effect the other way counts as inactive or inconclusive;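 also: HepG2 cells with an ARE-driven luciferase reporter; % of control where 0% means no effect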). The essentials: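 ONE-Glo luminescence, read 30 min after reagent addition at room temperature, reflected ARE reporter activity in HepG2 cells that had been incubated with compound for 16 hr at 37 C in 1% dialyzed FBS.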

In assay [7] the target is T1, Hexokinase-4 (Homo sapiens) + Glucokinase regulatory protein (Homo sapiens) (UniProt P35557+Q14397). Briefly: qHTS assay for inhibitors of recombinant human GCK-GKRP interaction: Diaphorase-coupled assay (AID 743205). Also: potency is read from the fitted curve at half-maximal effect. The essentials: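 Signal derives from resorufin generated by diaphorase, linked to GCK turnover of glucose (5 mM) and ATP (0.4 mM). Enzyme complex was added after a 20-minute compound preincubation and monitored for 30 minutes.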
T1 sequence (P35557 whole entry, looked up): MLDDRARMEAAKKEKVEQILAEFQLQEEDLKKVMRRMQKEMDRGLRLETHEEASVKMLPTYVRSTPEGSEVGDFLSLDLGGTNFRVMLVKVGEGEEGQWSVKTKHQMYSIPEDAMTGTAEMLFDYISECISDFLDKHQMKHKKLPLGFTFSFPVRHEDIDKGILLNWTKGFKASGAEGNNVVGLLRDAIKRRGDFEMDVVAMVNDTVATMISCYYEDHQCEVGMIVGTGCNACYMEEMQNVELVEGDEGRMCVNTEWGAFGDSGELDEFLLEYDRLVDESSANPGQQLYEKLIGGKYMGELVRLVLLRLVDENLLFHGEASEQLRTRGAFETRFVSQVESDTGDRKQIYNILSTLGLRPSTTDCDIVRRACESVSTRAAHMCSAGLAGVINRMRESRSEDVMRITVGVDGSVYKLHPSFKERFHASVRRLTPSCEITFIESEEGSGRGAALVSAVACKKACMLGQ
T1 sequence (Q14397 whole entry, looked up): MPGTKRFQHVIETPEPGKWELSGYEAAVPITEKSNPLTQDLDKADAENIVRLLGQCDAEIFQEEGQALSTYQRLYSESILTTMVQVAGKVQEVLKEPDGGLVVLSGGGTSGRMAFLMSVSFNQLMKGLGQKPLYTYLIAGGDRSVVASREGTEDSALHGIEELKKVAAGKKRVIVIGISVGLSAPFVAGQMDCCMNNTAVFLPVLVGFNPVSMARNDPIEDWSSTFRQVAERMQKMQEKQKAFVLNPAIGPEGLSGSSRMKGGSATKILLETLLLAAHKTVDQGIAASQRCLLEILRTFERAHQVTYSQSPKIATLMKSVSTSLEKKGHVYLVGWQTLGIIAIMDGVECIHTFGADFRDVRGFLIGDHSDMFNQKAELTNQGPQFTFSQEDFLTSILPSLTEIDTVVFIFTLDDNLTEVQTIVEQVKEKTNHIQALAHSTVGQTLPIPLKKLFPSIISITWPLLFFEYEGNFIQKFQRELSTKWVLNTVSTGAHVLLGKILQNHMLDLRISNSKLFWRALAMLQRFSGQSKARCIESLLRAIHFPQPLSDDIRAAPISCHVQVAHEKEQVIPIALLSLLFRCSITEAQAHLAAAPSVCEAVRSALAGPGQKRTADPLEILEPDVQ

For assay [8], the target named is T1, Hexokinase-4 (Homo sapiens) + Glucokinase regulatory protein (Homo sapiens). Briefly: qHTS assay for inhibitors of recombinant human GCK-GKRP interaction: ADP-Glo assay (AID 743206). Also: potency is read from the fitted curve at half-maximal effect. An outline of the steps:
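Pin-transferred compounds meet a 15 nM GST-GCK/15 nM FLAG-GKRP/2 uM S6P mix (dispense concentrations). ATP is then added to 0.4 mM final with 5 mM glucose, and the reaction runs 60 min at room temperature. ADP is quantified luminescently.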

The target is the same in assay [9]. The assay can be described thus: qHTS assay for inhibitors of recombinant human GCK-GKRP interaction: HTRF assay (AID 743207). Also: potency is read from the fitted curve at half-maximal effect. The essentials:
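Titration screening format: recombinant GST-GCK and FLAG-GKRP at 5 nM, S6P at 2 uM, labelled anti-tag antibodies, 60 min at RT, dual-wavelength HTRF readout.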

Assay [10] is described as follows: qHTS assay for cell viability of HEK293 cells (AID 743288). Also: potency is read from the fitted curve at half-maximal effect; nearly all actives have a fitted effect of over 50% in size. To be noted: ATP luminescence (CellTiter-Glo), 18 h; max response: stronger effect = lower value. The essentials: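 HEK293, 18 h, 37 C, ATP luminescence. Cells at 2,000/well were allowed at least 5 h to settle before dosing; CellTiter-Glo developed 30 min at RT.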
Assay [11] is described as follows: qHTS assay for cell viability of the p53RE-bla HCT-116 cell line (AID 743292). Also: % is scaled to controls: 0 for no effect and ±100 for the full control effect; nearly all actives have a fitted effect of over 55% in size. The essentials: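 After plating at 4,000 cells per well and a 5 h rest at 37 C, HCT-116 cells carrying p53RE-bla received test chemicals in DMSO. Sixteen hours later at 37 C, CellTiter-Glo was added and luminescence recorded following 30 min at room temperature.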
Assay [12] in a line: qHTS profiling of the MIPE4 collection as inhibitors of Plasmodium falciparum (3D7) proliferation (AID 743344; call rule not given here;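 also: scaled between DMSO vehicle wells and 0.29 µM artemisinin as full inhibition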). The settings on record: P. falciparum 3D7 in erythrocytes, SYBR Green DNA fluorescence, 72 h; at 28.5 µM (top of the series) unless noted. The essentials: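 Parasite DNA was quantified by SYBR Green I fluorescence (ex 485, em 535 nm) after overnight lysis in saponin/Triton buffer at room temperature. Cultures at 0.3% parasitemia and 2.5% hematocrit were first exposed to compound for 72 h at 37 C; signals were normalised to artemisinin (0.29 uM) and vehicle wells.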

SMILES strings stand for the structures. Several values for one entry are separate records, joined by “and”; a condition that tells them apart may be missing. Equal entries are not always repeated. Results filed as inconclusive are left out. Activity calls are given as the source filed them. Unless noted, calls follow the shape of the dose curve; as a rule, active = well fitted curve in the direction sought with a large enough effect; inconclusive = small, poorly fitted or top-dose-only effect, or another doubt; inactive = no such curve, though single readings can be large; an effect the other way counts as inactive or inconclusive.

We go through 19 molecules from PubChem BioAssay (NCATS).

Arylsulfatase A (Homo sapiens), sequence (P15289 whole entry, looked up): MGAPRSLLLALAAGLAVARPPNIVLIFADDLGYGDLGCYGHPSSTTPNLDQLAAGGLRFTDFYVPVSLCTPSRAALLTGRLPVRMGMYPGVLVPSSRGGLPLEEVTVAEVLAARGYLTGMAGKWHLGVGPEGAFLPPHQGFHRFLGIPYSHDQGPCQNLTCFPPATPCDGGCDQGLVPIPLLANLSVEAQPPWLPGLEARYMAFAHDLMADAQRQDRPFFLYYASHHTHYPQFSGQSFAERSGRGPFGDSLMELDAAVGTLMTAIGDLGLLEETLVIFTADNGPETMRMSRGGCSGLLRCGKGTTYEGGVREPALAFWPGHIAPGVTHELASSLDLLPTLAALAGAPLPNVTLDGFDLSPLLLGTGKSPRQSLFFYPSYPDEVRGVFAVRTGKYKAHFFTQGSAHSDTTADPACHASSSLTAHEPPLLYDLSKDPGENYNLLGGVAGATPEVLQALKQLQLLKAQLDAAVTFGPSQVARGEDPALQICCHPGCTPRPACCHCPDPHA

As for `CN1CCN(C2=Nc3cc(Cl)ccc3Nc3ccccc32)CC1`, the Potency result in [1] and in assay [4] was “inactive” each time. Besides, the call in assay [2] and in [3] was inactive. The max response in [5] is -2.07% (inactive) and 20.9% (inactive).
Consider `CC(COc1ccccc1)N(CCCl)Cc1ccccc1` (centres undefined), for which, in assay [6], the call was inactive. In addition, the Potency result in [7], in assay [8], in assay [9] and in assay [11] was “inactive” throughout. Also, the Potency in assay [10] is 35.5 µM (active).
On to `CN1CCC(=C2c3ccccc3CC(=O)c3sccc32)CC1`, for which the outcome in assay [2] and in [3] was inactive. Also, the Potency result in [4], in assay [7], in [8] and in assay [9] was “inactive” in each case. Besides, the parasite growth, % of DMSO control in assay [12] was found to be 13.6%.
Consider `CN(CCOc1ccc(NS(C)(=O)=O)cc1)CCc1ccc(NS(C)(=O)=O)cc1`, for which the max response in assay [5] was 1.01% (inactive).
In the case of `CC[N+](CC)(CC)CCOc1cccc(OCC[N+](CC)(CC)CC)c1OCC[N+](CC)(CC)CC`, the molecule was called inactive in [2] and in assay [3]. Also, the Potency entry in assay [4], in assay [7], in assay [8] and in [9] was “inactive” each time. Also, the max response in [5] was 4.54% (inactive) and -6.53% (inactive).
In the case of `OCCN(CCO)c1nc(N2CCCCC2)c2nc(N(CCO)CCO)nc(N3CCCCC3)c2n1`, the Potency result in assay [1] was “inactive”. Also, in [2], the molecule was called inactive. Besides, the max response in assay [5] was 7.4% (inactive).
As for `CC1(C)O[C@H]2CC(=O)OC[C@]23[C@H]2CC[C@@]4(C)[C@H](c5ccoc5)OC(=O)[C@H]5O[C@]54[C@]2(C)C(=O)C[C@@H]13`, the max response in assay [5] is 0.83% (inactive). Moreover, the parasite growth, % of DMSO control in assay [12] stood at 86.6%.
On to `O=C(Nc1ccc([N+](=O)[O-])cc1Cl)c1cc(Cl)ccc1O`, for which the Potency entry in [1], in assay [7], in [8] and in [9] was “inactive” each time. In addition, in assay [6], the result was inactive. For the same molecule, the Potency in [10] was 7.08 µM (active). Also, the parasite growth, % of DMSO control in assay [12] was found to be 5.14%.
Regarding `Cc1ccc(C(=O)Nc2ccc(S(=O)(=O)O)c3cc(S(=O)(=O)O)cc(S(=O)(=O)O)c23)cc1NC(=O)c1cccc(NC(=O)Nc2cccc(C(=O)Nc3cc(C(=O)Nc4ccc(S(=O)(=O)O)c5cc(S(=O)(=O)O)cc(S(=O)(=O)O)c45)ccc3C)c2)c1`, the Potency result in assay [1] and in assay [4] was “inactive” in each case. The result in [2] and in [3] was inactive. Also, the Potency in [7] was 28.2 µM (active); in assay [8], 5.62 µM (active); in [9], 17.8 µM (active). The max response in assay [5] was 35.1% (inactive) and 2.76% (inactive). Besides, the parasite growth, % of DMSO control in [12] was 19.9%.
As for `CC(C)NCC(O)COc1ccc(CCOCC2CC2)cc1` (centres undefined), the call in assay [2] and in [3] was inactive. Further, the Potency result in [4], in assay [7] and in assay [8] was “inactive” each time. In addition, the max response in [5] is -0.0756% (inactive) and 27.3% (inactive).
Turning to `COc1ccccc1OCC(O)CN1CCN(CC(=O)Nc2c(C)cccc2C)CC1` (centres undefined), the molecule was classed as inactive in assay [2] and in [3]. Moreover, the Potency result in assay [4], in [7], in [8] and in assay [9] was “inactive” in each case. In addition, in assay [5], the max response is 19.4% (inactive) and 42.5% (inactive).
On to `C[C@@H]1CC(=O)NN=C1c1ccc(NN=C(C#N)C#N)cc1`, for which, in assay [5], the max response was 16.6% (inactive). This molecule also registered a parasite growth, % of DMSO control in assay [12] of 8.76%.
Take `CCC1(C)CC(=O)NC1=O` (centres undefined): the result in assay [2] and in [3] was inactive. The Potency entry in assay [4], in assay [7], in assay [8] and in [9] was “inactive” each time. Further, the max response in [5] is 19% (inactive) and 33% (inactive).
As for `CCOC(=O)c1ncn2c1CN(C)C(=O)c1cc(F)ccc1-2`, the molecule was classed as inactive in assay [2] and in [3]. For the same molecule, the Potency result in assay [4], in assay [7], in assay [8] and in [9] was “inactive” in each case. Further, the max response in assay [5] is 2.86% (inactive) and 37.5% (inactive).
Take `CN(C)C(=O)C(CCN1CCC(O)(c2ccc(Cl)cc2)CC1)(c1ccccc1)c1ccccc1`: the result in assay [2] and in assay [3] was inactive. Besides, in [4], the Potency entry was “inactive”.
Consider `O=C(C1CCCCC1)N1CC(=O)N2CCc3ccccc3C2C1` (centres undefined), for which the molecule was called inactive in assay [2]. Besides, the max response in [5] was 3.64% (inactive) and 8.77% (inactive). This molecule also came in with a parasite growth, % of DMSO control in assay [12] of 61.4%.
Consider `CN(C)CCCN1c2ccccc2CCc2ccc(Cl)cc21`, for which the Potency result in [1], in assay [4], in assay [7], in assay [8] and in assay [9] was “inactive” in each case. Also, the result in assay [2] and in assay [3] was inactive. Further, the parasite growth, % of DMSO control in assay [12] came out at 19.3%.
`O=C(c1ccc(F)cc1)C1CCN(CCn2c(=O)[nH]c3ccccc3c2=O)CC1`: the result in [2] and in [3] was inactive. Also, the Potency result in assay [4], in assay [7], in [8] and in [9] was “inactive” each time. For the same molecule, the max response in [5] was 7.32% (inactive) and -5.52% (inactive).
Turning to `CC(C)(C)C(=O)Oc1ccc(S(=O)(=O)Nc2ccccc2C(=O)NCC(=O)O)cc1`, the max response in assay [5] was 3.13% (inactive). The molecule further had a parasite growth, % of DMSO control in assay [12] of 101%.
